The values below come from ChEMBL document CHEMBL1961873, “Compounds: GSK PKIS; Assays: Nanosyn kinase panel” (2012).

Assay [1] deals with Mast/stem cell growth factor receptor Kit (Homo sapiens) (UniProt P10721). The note with it: at 1 µM.
The subject of assay [2] is Mast/stem cell growth factor receptor Kit (Homo sapiens), P10721 [D816V]. The note with it: at 0.1 µM.
Assay [3] has the same test system. The note with it: at 1 µM.
In assay [4] the test system is Mast/stem cell growth factor receptor Kit (Homo sapiens), P10721 [T670I]. Conditions: at 0.1 µM.
Sequence of Mast/stem cell growth factor receptor Kit (Homo sapiens), P10721 [T670I] (P10721 whole entry T670I): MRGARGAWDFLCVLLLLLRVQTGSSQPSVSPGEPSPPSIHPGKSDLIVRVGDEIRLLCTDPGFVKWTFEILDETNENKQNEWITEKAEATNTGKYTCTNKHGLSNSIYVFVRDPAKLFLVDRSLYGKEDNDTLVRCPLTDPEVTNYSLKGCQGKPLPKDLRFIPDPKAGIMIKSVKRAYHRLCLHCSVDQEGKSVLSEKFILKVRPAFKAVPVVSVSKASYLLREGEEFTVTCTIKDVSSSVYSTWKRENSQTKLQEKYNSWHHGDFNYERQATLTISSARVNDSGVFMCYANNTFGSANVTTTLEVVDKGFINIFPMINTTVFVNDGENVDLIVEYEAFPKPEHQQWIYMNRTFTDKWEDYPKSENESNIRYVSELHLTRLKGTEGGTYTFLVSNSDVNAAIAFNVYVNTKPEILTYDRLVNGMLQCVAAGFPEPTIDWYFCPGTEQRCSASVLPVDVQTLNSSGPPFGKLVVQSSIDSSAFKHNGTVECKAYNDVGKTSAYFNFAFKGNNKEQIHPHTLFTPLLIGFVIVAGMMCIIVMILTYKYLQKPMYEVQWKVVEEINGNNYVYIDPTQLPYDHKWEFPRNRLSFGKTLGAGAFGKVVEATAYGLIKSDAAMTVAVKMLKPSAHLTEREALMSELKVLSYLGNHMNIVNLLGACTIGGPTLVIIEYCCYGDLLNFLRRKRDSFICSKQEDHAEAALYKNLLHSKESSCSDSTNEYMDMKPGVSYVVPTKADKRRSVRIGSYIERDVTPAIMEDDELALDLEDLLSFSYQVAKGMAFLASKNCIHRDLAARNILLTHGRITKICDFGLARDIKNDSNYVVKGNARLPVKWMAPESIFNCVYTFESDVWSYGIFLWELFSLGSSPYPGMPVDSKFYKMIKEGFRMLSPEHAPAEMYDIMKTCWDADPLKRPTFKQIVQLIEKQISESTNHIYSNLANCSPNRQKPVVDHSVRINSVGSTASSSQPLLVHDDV
Assay [5] has the same test system. The note with it: at 1 µM.
In assay [6] the test system is Mast/stem cell growth factor receptor Kit (Homo sapiens), P10721 [V560G]. Conditions: at 0.1 µM.
Sequence of Mast/stem cell growth factor receptor Kit (Homo sapiens), P10721 [V560G] (P10721 whole entry V560G): as the sequence (P10721 whole entry T670I) above, with V560G, I670T counted along it
For assay [7] the test system is unchanged. Conditions: at 1 µM.
For assay [8], the target named is Tyrosine-protein kinase Lck (Homo sapiens) (UniProt P06239). The note with it: at 0.1 µM.
Sequence of Tyrosine-protein kinase Lck (Homo sapiens) (P06239 2-509 limits assumed): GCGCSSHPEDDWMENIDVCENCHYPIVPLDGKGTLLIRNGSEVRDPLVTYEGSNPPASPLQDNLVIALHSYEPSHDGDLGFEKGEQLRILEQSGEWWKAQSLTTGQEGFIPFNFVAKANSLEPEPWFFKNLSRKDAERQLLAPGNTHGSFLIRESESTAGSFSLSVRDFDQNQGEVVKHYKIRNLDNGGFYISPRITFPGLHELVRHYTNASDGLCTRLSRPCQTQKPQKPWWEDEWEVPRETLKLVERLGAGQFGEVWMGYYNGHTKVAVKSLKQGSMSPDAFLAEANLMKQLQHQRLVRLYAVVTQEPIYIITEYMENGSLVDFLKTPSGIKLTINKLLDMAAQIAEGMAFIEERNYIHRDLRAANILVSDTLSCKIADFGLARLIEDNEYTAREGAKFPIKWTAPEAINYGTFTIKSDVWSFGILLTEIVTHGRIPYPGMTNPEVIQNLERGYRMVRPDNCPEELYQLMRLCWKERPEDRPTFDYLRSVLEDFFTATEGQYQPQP
Assay [9] shares this target. The note with it: at 1 µM.
The target of assay [10] is Leukocyte tyrosine kinase receptor (Homo sapiens) (UniProt P29376). Conditions: at 0.1 µM.
Sequence of Leukocyte tyrosine kinase receptor (Homo sapiens) (P29376 whole entry): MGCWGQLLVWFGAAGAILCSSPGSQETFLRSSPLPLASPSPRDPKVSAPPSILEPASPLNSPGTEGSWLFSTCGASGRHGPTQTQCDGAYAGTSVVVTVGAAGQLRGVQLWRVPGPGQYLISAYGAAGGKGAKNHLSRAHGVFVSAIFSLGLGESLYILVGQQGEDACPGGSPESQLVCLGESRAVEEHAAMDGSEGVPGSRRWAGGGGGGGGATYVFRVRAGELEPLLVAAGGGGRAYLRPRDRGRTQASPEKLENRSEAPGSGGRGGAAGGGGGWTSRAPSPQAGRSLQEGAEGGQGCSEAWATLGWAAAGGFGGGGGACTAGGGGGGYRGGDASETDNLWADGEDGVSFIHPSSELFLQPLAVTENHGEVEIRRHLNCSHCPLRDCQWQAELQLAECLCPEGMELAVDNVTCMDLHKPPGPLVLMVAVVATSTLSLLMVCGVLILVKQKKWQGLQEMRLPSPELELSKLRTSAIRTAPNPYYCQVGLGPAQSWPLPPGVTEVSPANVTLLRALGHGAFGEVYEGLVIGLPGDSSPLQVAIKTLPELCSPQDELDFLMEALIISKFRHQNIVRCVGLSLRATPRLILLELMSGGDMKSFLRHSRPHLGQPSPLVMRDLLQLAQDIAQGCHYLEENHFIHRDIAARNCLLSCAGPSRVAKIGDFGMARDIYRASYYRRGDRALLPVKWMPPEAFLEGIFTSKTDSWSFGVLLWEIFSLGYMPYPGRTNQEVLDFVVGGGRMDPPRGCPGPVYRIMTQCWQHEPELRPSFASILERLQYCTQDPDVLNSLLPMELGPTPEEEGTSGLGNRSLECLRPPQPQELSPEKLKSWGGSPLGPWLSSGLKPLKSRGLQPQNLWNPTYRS
For assay [11] the target is unchanged. The note with it: at 1 µM.
The target in assay [12] is Tyrosine-protein kinase Lyn (Homo sapiens) (UniProt P07948). The note with it: at 0.1 µM.
Sequence of Tyrosine-protein kinase Lyn (Homo sapiens) (P07948 2-512 limits assumed): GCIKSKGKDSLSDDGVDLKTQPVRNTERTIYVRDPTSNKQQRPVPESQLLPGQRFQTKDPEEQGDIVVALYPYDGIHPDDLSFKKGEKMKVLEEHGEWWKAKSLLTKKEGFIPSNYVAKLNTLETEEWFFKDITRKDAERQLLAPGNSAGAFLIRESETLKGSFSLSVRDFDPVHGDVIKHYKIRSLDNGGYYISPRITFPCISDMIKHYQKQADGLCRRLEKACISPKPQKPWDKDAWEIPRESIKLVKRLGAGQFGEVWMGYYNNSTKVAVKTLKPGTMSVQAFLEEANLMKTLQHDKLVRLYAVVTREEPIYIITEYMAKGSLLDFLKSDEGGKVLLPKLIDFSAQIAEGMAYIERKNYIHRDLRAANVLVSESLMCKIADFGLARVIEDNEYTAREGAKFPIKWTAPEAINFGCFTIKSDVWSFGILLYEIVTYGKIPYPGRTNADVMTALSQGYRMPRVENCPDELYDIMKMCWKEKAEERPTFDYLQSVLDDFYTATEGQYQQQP
Assay [13] shares this target. Conditions: at 1 µM.
Assay [14] has the same target. Conditions: at 0.1 µM. This is another data set of the same source.
Assay [15] shares this target. The note with it: at 1 µM. This is another data set of the same source.
Assay [16] concerns the target T1, Tyrosine-protein kinase Mer (Homo sapiens) (UniProt Q12866).
T1 sequence (whole entry): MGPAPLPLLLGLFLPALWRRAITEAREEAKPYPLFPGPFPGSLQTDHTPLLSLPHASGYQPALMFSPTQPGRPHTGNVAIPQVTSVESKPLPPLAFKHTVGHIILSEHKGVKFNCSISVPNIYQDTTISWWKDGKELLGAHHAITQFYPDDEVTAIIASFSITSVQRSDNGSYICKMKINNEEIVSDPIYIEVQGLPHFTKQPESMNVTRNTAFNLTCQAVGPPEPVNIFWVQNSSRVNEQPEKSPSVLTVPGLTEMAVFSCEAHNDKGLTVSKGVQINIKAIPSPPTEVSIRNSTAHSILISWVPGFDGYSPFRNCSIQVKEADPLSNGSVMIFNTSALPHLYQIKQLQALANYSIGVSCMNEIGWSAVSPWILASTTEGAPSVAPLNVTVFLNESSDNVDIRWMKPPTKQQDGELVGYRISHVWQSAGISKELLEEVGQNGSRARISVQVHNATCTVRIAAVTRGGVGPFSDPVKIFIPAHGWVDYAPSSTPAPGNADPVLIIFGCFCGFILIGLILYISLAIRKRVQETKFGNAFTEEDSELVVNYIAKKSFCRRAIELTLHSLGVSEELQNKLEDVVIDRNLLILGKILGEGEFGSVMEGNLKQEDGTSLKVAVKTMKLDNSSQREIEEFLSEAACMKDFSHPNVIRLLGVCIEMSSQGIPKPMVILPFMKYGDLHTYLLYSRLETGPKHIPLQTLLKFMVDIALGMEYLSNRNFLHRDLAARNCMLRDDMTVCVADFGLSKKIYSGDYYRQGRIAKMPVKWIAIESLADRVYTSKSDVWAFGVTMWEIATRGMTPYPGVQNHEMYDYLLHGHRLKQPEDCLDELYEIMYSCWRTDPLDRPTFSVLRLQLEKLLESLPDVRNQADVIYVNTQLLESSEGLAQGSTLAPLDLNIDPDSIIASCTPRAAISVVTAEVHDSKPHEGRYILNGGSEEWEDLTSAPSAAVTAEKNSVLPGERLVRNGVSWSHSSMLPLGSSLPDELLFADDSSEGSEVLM
Conditions: at 0.1 µM.

Assay [17] has as its target T1, Tyrosine-protein kinase Mer (Homo sapiens). The note with it: at 1 µM.
Assay [18] addresses Hepatocyte growth factor receptor (Homo sapiens) (UniProt P08581). The note with it: at 0.1 µM.
Assay [19] shares this target. Conditions: at 1 µM.
For assay [20], the target named is T2, Muscle, skeletal receptor tyrosine-protein kinase (Homo sapiens) (UniProt O15146).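 Note: values are mean inhibition of MuSK from the GSK PKIS kinase screening panel.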
T2 sequence (whole entry): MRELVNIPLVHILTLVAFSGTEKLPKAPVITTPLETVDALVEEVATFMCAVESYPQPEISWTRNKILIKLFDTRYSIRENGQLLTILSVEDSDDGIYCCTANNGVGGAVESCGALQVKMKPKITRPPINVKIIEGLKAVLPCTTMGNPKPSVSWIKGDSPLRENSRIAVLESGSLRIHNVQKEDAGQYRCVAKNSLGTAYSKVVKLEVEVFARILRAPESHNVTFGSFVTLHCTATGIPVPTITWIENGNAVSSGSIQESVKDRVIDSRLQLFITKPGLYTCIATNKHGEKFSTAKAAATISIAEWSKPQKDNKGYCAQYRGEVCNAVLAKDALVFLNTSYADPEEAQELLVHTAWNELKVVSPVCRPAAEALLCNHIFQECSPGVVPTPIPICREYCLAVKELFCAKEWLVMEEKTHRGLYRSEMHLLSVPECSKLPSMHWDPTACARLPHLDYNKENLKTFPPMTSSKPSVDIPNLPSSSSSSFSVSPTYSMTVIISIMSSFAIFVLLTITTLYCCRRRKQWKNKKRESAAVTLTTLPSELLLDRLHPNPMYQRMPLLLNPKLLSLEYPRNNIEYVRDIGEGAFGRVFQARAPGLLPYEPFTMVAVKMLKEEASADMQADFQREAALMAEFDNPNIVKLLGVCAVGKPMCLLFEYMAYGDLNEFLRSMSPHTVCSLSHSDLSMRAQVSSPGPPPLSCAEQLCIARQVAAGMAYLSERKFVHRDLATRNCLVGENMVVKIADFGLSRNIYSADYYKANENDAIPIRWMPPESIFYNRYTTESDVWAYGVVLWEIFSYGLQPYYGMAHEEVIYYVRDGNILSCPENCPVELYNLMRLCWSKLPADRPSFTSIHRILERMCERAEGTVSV
The note with it: at 0.1 µM.

Sequence of Mast/stem cell growth factor receptor Kit (Homo sapiens), P10721 [D816V] (P10721 whole entry D816V): as the sequence (P10721 whole entry T670I) above, with I670T, D816V counted along it
Sequence of Hepatocyte growth factor receptor (Homo sapiens) (P08581 whole entry): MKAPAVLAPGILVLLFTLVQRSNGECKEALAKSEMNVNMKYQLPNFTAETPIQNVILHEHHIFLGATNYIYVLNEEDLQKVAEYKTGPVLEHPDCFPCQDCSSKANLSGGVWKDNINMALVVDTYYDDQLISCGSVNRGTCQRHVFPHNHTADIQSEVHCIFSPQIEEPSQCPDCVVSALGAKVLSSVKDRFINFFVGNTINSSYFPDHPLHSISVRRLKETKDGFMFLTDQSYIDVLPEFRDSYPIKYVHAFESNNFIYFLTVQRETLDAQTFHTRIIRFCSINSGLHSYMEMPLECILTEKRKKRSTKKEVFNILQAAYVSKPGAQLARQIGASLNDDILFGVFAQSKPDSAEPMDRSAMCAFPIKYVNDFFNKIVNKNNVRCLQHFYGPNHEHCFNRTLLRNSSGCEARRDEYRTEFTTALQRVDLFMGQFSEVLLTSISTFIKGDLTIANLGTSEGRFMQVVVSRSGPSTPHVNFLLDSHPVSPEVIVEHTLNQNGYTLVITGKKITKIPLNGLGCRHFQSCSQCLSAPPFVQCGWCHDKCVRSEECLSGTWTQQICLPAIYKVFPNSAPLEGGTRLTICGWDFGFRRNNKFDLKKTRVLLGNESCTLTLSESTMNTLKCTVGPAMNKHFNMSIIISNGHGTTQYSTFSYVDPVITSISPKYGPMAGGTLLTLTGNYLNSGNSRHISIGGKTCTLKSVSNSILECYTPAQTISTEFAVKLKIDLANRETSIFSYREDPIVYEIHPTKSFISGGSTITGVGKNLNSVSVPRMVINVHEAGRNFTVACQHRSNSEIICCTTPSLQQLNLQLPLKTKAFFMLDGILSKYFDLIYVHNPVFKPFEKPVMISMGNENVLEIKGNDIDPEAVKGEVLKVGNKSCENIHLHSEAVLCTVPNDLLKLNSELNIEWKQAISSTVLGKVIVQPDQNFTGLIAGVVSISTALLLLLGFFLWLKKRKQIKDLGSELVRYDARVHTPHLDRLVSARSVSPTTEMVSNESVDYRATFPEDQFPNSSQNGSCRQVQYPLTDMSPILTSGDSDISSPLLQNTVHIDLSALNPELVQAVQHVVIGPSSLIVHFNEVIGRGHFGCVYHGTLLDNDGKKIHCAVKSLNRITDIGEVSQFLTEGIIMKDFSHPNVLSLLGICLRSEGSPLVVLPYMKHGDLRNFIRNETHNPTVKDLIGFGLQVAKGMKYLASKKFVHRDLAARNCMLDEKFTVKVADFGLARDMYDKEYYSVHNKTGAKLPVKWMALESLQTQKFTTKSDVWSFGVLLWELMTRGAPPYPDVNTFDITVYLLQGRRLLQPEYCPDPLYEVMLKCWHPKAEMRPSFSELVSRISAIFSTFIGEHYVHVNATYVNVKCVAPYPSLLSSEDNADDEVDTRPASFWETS
Sequence of Mast/stem cell growth factor receptor Kit (Homo sapiens) (P10721 whole entry): as the sequence (P10721 whole entry T670I) above, with I670T counted along it

As a reminder, the inhibition is the change of the read-out against control, counted positive when it falls. With `Fc1ccc(-c2ncn(CCCN3CCOCC3)c2-c2ccncc2)cc1`, the inhibition in assay [1] was -0.81%; in assay [2], 0.65%; in assay [3], -1.66%; in [4] it was -0.29%; in [5] it was -2.16%; in [6], 2.57%. Moreover, the inhibition is 0.03% in assay [7]; 0.17% in [8]; 3.45% in assay [9]; 0.08% in [10]; -2.09% in assay [11]; -0.59% in assay [12]. Besides, the inhibition in assay [13] is -0.14%; in [14] it was -1%; in [15], -0.37%; in assay [16], 0.24%; in assay [17] it was -0.01%; in assay [18], 3.89%. Moreover, the values for the inhibition in [19] and in assay [20] were -1.62% and -0.13%, respectively.

Regarding `O=C(Nc1n[nH]c2nc(-c3ccco3)ccc12)C1CC1`, the inhibition in assay [1] was 1.57%; in assay [2], -0.41%; in [3] it was 0.03%; in assay [4], 1.03%; in assay [5] it was 2.02%; in assay [6], 3.13%. Besides, the inhibition in assay [7] was found to be 6.74%; in assay [8], 1.24%; in [9], 3.59%; in assay [10], 1.06%; in assay [11] it was 1.2%; in assay [12] it was 2.83%. The inhibition in assay [13] worked out at 4.01%; in assay [14] it was 1.47%; in assay [15], 3.2%; in assay [16], 2.01%; in assay [17] it was 1.71%; in [18], 4.66%. Besides, the inhibition turned out to be 5.26% in assay [19] and 5.75% in assay [20].

Regarding `NC(=O)c1cc(-c2ccncc2)cc(-c2ccccc2)c1N`, the inhibition worked out at 75.5% in assay [1]; 6.4% in [2]; 6.94% in assay [3]; 3.99% in assay [4]; 4.83% in [5]; 2.91% in assay [6]. The inhibition in [7] was found to be 25.1%; in assay [8] it was 7.95%; in assay [9] it was 41.6%; in assay [10] it was 5.44%; in [11] it was 6.16%; in [12], 11.7%. Also, the inhibition in assay [13] came out at 48.8%; in assay [14], 10%; in [15], 43%; in [16] it was 1.28%; in assay [17], 3.16%; in [18], 0.99%. In addition, the inhibition was 3.43% in assay [19] and 2.46% in [20].

Take `NS(=O)(=O)c1ccc(Nc2cc(-c3ccc(O)c(F)c3)n[nH]2)cc1`: the inhibition in [1] was 86.4%; in assay [2], -3.97%; in assay [3], -1.47%; in assay [4], -0.5%; in [5] it was 20.2%; in assay [6], 8.78%. In addition, the inhibition was 55.9% in assay [7]; -0.68% in assay [8]; 7.91% in assay [9]; -0.58% in [10]; 0.7% in [11]; 2.66% in assay [12]. Besides, the inhibition in assay [13] stood at 20%; in [14] it was 0.57%; in assay [15], 17.4%; in assay [16], 1.99%; in assay [17] it was 13.4%; in [18] it was 0.07%. Further, the figures for the inhibition in [19] and in [20] were -2.91% and 5.85%, respectively.

For `CN(C)c1ccc2c(c1)/C(=C/Nc1ccc(S(N)(=O)=O)cc1)C(=O)N2`, the inhibition was 28.4% in assay [1]; 1.55% in assay [2]; 3.22% in [3]; 3.39% in assay [4]; 10% in assay [5]; -1.48% in assay [6]. The inhibition in assay [7] was -1.72%; in assay [8], 2.35%; in assay [9] it was 12.7%; in [10], 0.81%; in [11], 2.8%; in assay [12], 3.6%. Also, the inhibition in assay [13] is 22.4%; in assay [14] it was 2.71%; in assay [15], 17.4%; in assay [16], 1.88%; in assay [17], 10.8%; in assay [18], -0.65%. The figures for the inhibition in assay [19] and in assay [20] were 4.48% and 8.66%, respectively.

Turning to `COC(=O)Nc1nc2ccc(Sc3ccc(NC(=O)Nc4cc(C(F)(F)F)ccc4F)cc3)cc2[nH]1`, the inhibition in assay [1] was 43.9%; in [2], -2.14%; in assay [3], 5.31%; in assay [4] it was -0.05%; in assay [5], 30%; in assay [6], 2.79%. Besides, the inhibition is 27.3% in assay [7]; 5.45% in [8]; 34.7% in assay [9]; -0.1% in assay [10]; -2.11% in [11]; 5.69% in assay [12]. In addition, the inhibition in assay [13] was 56.1%; in assay [14] it was 4.04%; in assay [15], 49.8%; in assay [16] it was -0.94%; in assay [17], 2.34%; in [18], 1.57%. The inhibition was 36.2% in assay [19] and 32.2% in [20].
